Data as given in PubChem BioAssay (Tox21).
Records with an inconclusive call do not appear. Calls of active or inactive are those of the source. The call rests on the fitted dose curve; in most records, active means well fitted curve in the direction sought with a large enough effect in the repeat runs; inconclusive means weak or mixed curves; inactive means no such curve, though single readings can be large; an effect the other way counts as inactive or inconclusive.

What was measured:
[1] = qHTS RealTime-Glo MT Cell Viability Assay in HepG2 cells - 40 hour (AID 1224870); further: nearly all actives have a fitted effect of over 50% in size
How it was run: (§1)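 Real-time viability: cells seeded at 600 per well together with NanoLuc and cell-permeant prosubstrate, compounds added after 5 h incubation. Luminescence tracked at 0, 8, 16, 24, 32 and 40 h of exposure.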

[2] = A CellTox Green Cytotoxicity Assay to monitor cytotoxicity in HEK293 cells - 40 hour (AID 1224871); further: nearly all actives have a fitted effect of over 45% in size
How it was run: (§2)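 Read-out: fluorescence of a cell-impermeant cyanine dye staining DNA of dead cells, proportional to cytotoxicity. HEK293, 600 cells/well with reagent, compound (23 nL DMSO) added after 5 h; reads at 0, 8, 16, 24, 32, 40 h.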

[3] = qHTS RealTime-Glo MT Cell Viability Assay in HEK293 cells - 16 hour (AID 1224872); further: top concentration of the series differs between compounds; nearly all actives have a fitted effect of over 50% in size
How it was run: (§3)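 Assay medium contained NanoLuc luciferase plus cell-permeant prosubstrate, added with HEK293 cells at 600 cells/well. After 5 h at 37 C/5% CO2 compounds were added; plates stayed at 37 C for 40 h with serial luminescence reads.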

[4] = qHTS RealTime-Glo MT Cell Viability Assay in HepG2 cells - 8 hour (AID 1224873); further: nearly all actives have a fitted effect of over 55% in size
How it was run: as §1

[5] = qHTS RealTime-Glo MT Cell Viability Assay in HEK293 cells - 40 hour (AID 1224874); details: RealTime-Glo luminescence; max response: active compounds read low; further: nearly all actives have a fitted effect of over 50% in size
How it was run: (§4)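 Luminescence readout at each listed time point; HEK293, 600 cells/well, RealTime-Glo MT reagent added with cells; compounds pinned (23 nL in DMSO) after 5 h at 37 C; continuous culture at 37 C.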

[6] = A CellTox Green Cytotoxicity Assay to monitor cytotoxicity in HEK293 cells - 24 hour (AID 1224875); further: series mostly up to about 77 µM; nearly all actives have a fitted effect of over 45% in size
How it was run: as §2

[7] = A CellTox Green Cytotoxicity Assay to monitor cytotoxicity in HepG2 cells - 16 hour (AID 1224876); further: nearly all actives have a fitted effect of over 45% in size
How it was run: (§5)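 HepG2, 600 cells/well premixed w/ CellTox Green; 5 h settle, 37 C/5% CO2; pintool cpd add (DMSO); 37 C, 40 h; fluorescence read at 0, 8, 16, 24, 32, 40 h.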

[8] = qHTS RealTime-Glo MT Cell Viability Assay in HepG2 cells - 32 hour (AID 1224877); further: nearly all actives have a fitted effect of over 55% in size
How it was run: (§6)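 qHTS, HepG2, 600 cells/well, RealTime-Glo (NanoLuc + prosubstrate) added with cells; 5 h preincubation; DMSO compound addition; 37 C; luminescence at 0/8/16/24/32/40 h.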

[9] = A CellTox Green Cytotoxicity Assay to monitor cytotoxicity in HepG2 cells - 24 hour (AID 1224878); further: nearly all actives have a fitted effect of over 45% in size
How it was run: as §5

[10] = A CellTox Green Cytotoxicity Assay to monitor cytotoxicity in HepG2 cells - 40 hour (AID 1224879); further: nearly all actives have a fitted effect of over 40% in size
How it was run: as §5

[11] = qHTS RealTime-Glo MT Cell Viability Assay in HEK293 cells - 0 hour (AID 1224880)
How it was run: as §4

[12] = A CellTox Green Cytotoxicity Assay to monitor cytotoxicity in HEK293 cells - 32 hour (AID 1224881); further: nearly all actives have a fitted effect of over 40% in size
How it was run: as §2

[13] = A CellTox Green Cytotoxicity Assay to monitor cytotoxicity in HepG2 cells - 32 hour (AID 1224883); further: nearly all actives have a fitted effect of over 50% in size
How it was run: as §5

[14] = A CellTox Green Cytotoxicity Assay to monitor cytotoxicity in HEK293 cells - 8 hour (AID 1224884); further: nearly all actives have a fitted effect of over 35% in size
How it was run: as §2

[15] = qHTS RealTime-Glo MT Cell Viability Assay in HepG2 cells - 16 hour (AID 1224885); further: nearly all actives have a fitted effect of over 50% in size
How it was run: as §6

[16] = qHTS RealTime-Glo MT Cell Viability Assay in HEK293 cells - 24 hour (AID 1224886)
How it was run: as §3

[17] = qHTS RealTime-Glo MT Cell Viability Assay in HEK293 cells - 8 hour (AID 1224887)
How it was run: as §4

[18] = qHTS RealTime-Glo MT Cell Viability Assay in HepG2 cells - 0 hour (AID 1224889); further: nearly all actives have a fitted effect of over 50% in size
How it was run: as §6

[19] = A CellTox Green Cytotoxicity Assay to monitor cytotoxicity in HEK293 cells - 16 hour (AID 1224888); further: nearly all actives have a fitted effect of over 35% in size
How it was run: as §2

[20] = A CellTox Green Cytotoxicity Assay to monitor cytotoxicity in HepG2 cells - 0 hour (AID 1224882); further: nearly all actives have a fitted effect of over 35% in size
How it was run: as §5
On the % scale 0 is the no-effect control and ±100 the full control effect.

CC(=O)O[C@H](CC(=O)[O-])C[N+](C)(C)C
inactive: Potency [1] | Potency [2] | Potency [3] | outcome [4] | max response [5] 4.27% | Potency [6] | Potency [7] | Potency [8] | Potency [9] | Potency [10] | outcome [11] | Potency [12] | Potency [13] | Potency [14] | outcome [15] | Potency [16] | Potency [17] | Potency [18]

CCCC(C)C(=O)O (configuration not stated)
inactive: Potency [1] | Potency [2] | Potency [3] | outcome [4] | max response [5] -23.4% | Potency [6] | Potency [7] | Potency [8] | Potency [9] | Potency [10] | outcome [11] | Potency [12] | Potency [13] | Potency [14] | outcome [15] | Potency [16] | Potency [17] | Potency [18]

C=CCn1c(=O)n([C@@H]2O[C@H](CO)[C@@H](O)[C@H]2O)c2nc(N)[nH]c(=O)c21
inactive: Potency [1] | Potency [2] | Potency [3] | outcome [4] | max response [5] 3.44% | Potency [6] | Potency [7] | Potency [8] | Potency [9] | Potency [10] | outcome [11] | Potency [12] | Potency [13] | Potency [14] | Potency [16] | Potency [17] | Potency [19] | Potency [18]

Nc1nc2c(ncn2CCC(CO)CO)c(=O)[nH]1
inactive: Potency [1] | Potency [2] | Potency [3] | outcome [4] | max response [5] 0.17% | Potency [6] | Potency [7] | Potency [8] | Potency [9] | Potency [10] | outcome [11] | Potency [12] | Potency [13] | Potency [14] | outcome [15] | Potency [16] | Potency [17] | Potency [19]

Cc1ccccc1C(=O)O
inactive: Potency [1] | Potency [2] | Potency [3] | outcome [4] | max response [5] -0.805% | Potency [6] | Potency [7] | Potency [8] | outcome [11] | Potency [12] | Potency [20] | Potency [14] | outcome [15] | Potency [16] | Potency [17] | Potency [19] | Potency [18]

CC(C)(O)c1ccccc1
inactive: Potency [1] | Potency [2] | Potency [3] | outcome [4] | max response [5] -10.8% | Potency [6] | Potency [7] | Potency [9] | Potency [10] | outcome [11] | Potency [12] | Potency [13] | Potency [14] | outcome [15] | Potency [16] | Potency [17] | Potency [19]

C1C2OC2C2C1C1CC2C2OC12 (configuration not stated)
inactive: Potency [1] | Potency [2] | Potency [3] | outcome [4] | max response [5] 2.43% | Potency [6] | Potency [7] | Potency [8] | Potency [9] | Potency [10] | outcome [11] | Potency [12] | Potency [13] | Potency [14] | outcome [15] | Potency [16] | Potency [17] | Potency [19] | Potency [18]

C=CC(=O)N1CCOCC1
inactive: Potency [1] | Potency [2] | Potency [3] | outcome [4] | max response [5] -1.69% | Potency [6] | Potency [7] | Potency [8] | Potency [9] | Potency [10] | Potency [12] | Potency [20] | Potency [13] | Potency [14] | outcome [15] | Potency [16] | Potency [17] | Potency [19] | Potency [18]

CC12CCC(CC1=O)C2(C)C (configuration not stated)
inactive: Potency [1] | Potency [2] | Potency [3] | outcome [4] | max response [5] -2.19% | Potency [6] | Potency [7] | Potency [8] | Potency [9] | Potency [10] | Potency [12] | Potency [20] | Potency [13] | Potency [14] | outcome [15] | Potency [16] | Potency [17] | Potency [19] | Potency [18]

CC(=O)c1ccc(C)cc1
inactive: Potency [1] | Potency [2] | Potency [3] | outcome [4] | max response [5] -0.83% | Potency [6] | Potency [7] | Potency [9] | Potency [10] | outcome [11] | Potency [12] | Potency [20] | Potency [13] | Potency [14] | outcome [15] | Potency [16] | Potency [17] | Potency [19]

CN(C)C(=O)Nc1ccccc1
inactive: Potency [1] | Potency [2] | Potency [3] | outcome [4] | max response [5] 1.06% | Potency [6] | Potency [7] | Potency [9] | Potency [10] | outcome [11] | Potency [12] | Potency [20] | Potency [13] | Potency [14] | outcome [15] | Potency [16] | Potency [17] | Potency [19] | Potency [18]

C=C(C)C(=O)NCCC[N+](C)(C)C
inactive: Potency [1] | Potency [2] | Potency [3] | outcome [4] | max response [5] 0.623% | Potency [6] | Potency [7] | Potency [9] | Potency [10] | outcome [11] | Potency [12] | Potency [20] | Potency [13] | Potency [14] | outcome [15] | Potency [16] | Potency [17] | Potency [19] | Potency [18]

COC(C(=O)O)c1ccccc1 (configuration not stated)
inactive: Potency [1] | Potency [2] | Potency [3] | outcome [4] | max response [5] 2.29% | Potency [6] | Potency [7] | Potency [8] | Potency [9] | Potency [10] | outcome [11] | Potency [12] | Potency [13] | Potency [14] | outcome [15] | Potency [16] | Potency [17] | Potency [19]
